Compound activity (PubChem BioAssay)
CHT allo act – allosteric activators of human choline transporter CHT | Q9GZV3 | CHT-expressing cells, membrane potential dye, choline EC20; hits give high values; LV-AA mutant CHT in HEK293 cells | B-score at 10 µM | 310,000 tested, 0.49% active | AID 488977;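 active means initial fluorescence not abnormally high and integrated response B-score, plate-corrected, over 3 SD above library mean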
TMEM16A inh – blocks the mouse calcium-activated chloride channel TMEM16A; Q8BHY3; HEK293 TMEM16A/YFP iodide influx fluorescence, ionomycin; normalized B-score (activity score, 25-100; higher = stronger inhibition) at 10 µM; 310,000 tested, 1.2% active; AID 588511;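 active means ratio plate-corrected score three or more library SD toward inhibition, starting fluorescence score within five deviations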;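 further: score derived from kinetic fluorescence span divided by baseline fluorescence per well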
Kir21 block – blocks the mouse Kir2.1 inward-rectifier potassium channel. AID 1672. B-score at 10 µM. 310,000 tested, 0.85% active. P35561. HEK293-Kir2.1, FluxOR thallium flux fluorescence; hits give low values;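 active means fluorescence ratio B-score at or below minus 3 SD of library scores, with starting-brightness B-score within 2 SD, cut at about -4.2 in these data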;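 further: channel flux triggered by added potassium and thallium sulfate stimulus; B-score of peak minus minimum fluorescence over baseline after thallium stimulus; more negative B-score means stronger Kir2.1 block with less thallium influx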
ANO1 activ – activators or potentiators of mouse TMEM16A chloride channel | B-score at 10 µM | Q8BHY3 | 340,000 tested, 0.3% active | AID 623877 | HEK293 TMEM16A/YFP-H148Q/I152L, iodide quench fluorescence; hits give low values;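 active means fluorescence-ratio B-score plate-corrected deviation score at least 3 library SD below zero, with starting fluorescence score within 5 deviations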;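 further: channel opened by trigger with iodide after compound preincubation; score built on the fluorescence ratio of max minus min over baseline; more negative score means more quench and so TMEM16A activation or potentiation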
CHT inh – inhibits the human high affinity choline transporter; CHT-expressing cells, membrane potential dye, choline response; hits give low values; B-score at 10 µM; 310,000 tested, 0.86% active;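 active means B-score over 3 SD under the library average, and starting fluorescence ratio not unusually high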;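 further: choline stimulus applied at its EC90 after an EC20 pre-addition; B-score computed on integrated fluorescence ratio after choline addition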
GPR7 antag – human neuropeptides B/W receptor 1 antagonism; 290,000 tested, 1.1% active; AID 1861; inhibition, % at 4.4 µM; GPR7-expressing cells, fluorescence antagonist assay; P48145; in the data active means inhibition above about 16%, passing the limit was not always enough;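 further: cells stimulated with the agonist NPW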
Target sequence (P48145 whole entry, looked up): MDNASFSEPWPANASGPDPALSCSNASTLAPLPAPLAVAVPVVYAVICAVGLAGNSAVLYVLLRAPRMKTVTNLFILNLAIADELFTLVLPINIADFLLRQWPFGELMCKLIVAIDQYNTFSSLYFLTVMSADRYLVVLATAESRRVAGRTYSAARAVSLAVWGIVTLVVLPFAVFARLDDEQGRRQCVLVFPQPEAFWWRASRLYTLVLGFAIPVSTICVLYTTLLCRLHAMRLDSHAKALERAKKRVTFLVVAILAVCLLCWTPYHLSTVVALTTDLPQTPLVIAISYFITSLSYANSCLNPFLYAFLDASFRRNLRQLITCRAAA
Hits are given with their value; n = inactive; x = not tested or not shown. In the library only some 3.7% were active in any assay of this set; here they are far more common.

SMILES | CHT allo act | TMEM16A inh | Kir21 block | ANO1 activ | CHT inh | GPR7 antag
Cc1ccc(C)c(NC(=S)NCCc2ccc(F)cc2)c1 | n | n | -4.5 | n | n | n
O=C(Nc1ccccc1C(=O)O)/C(=C/c1ccc(Cl)cc1Cl)NC(=O)c1ccco1 | n | n | n | n | n | n
COc1ccc(S(=O)(=O)N2CCc3ccccc32)cc1C(=O)O | n | n | n | n | n | n
CCCCCCCCCC(=O)N1CCN(c2cc3c(cc2F)c(=O)c(C(=O)O)cn3CC)CC1 | n | n | n | -8.6 | n | n
C[C@H](CO)N1C[C@H](C)[C@@H](CN(C)C(=O)NC2CCCCC2)Oc2ccc(NC(=O)Nc3ccc(C(F)(F)F)cc3)cc2C1=O | x | x | x | -5 | x | x
CN(CC(=O)Nc1cccc(F)c1)C(=O)c1ccccc1Cc1ccccc1 | n | n | n | n | n | x
CCCCOc1ccc(C)cc1CN(CCO)CCO | n | n | n | n | n | n
Cn1c(Sc2ccccc2Cl)c(C=O)c2ccccc21 | n | 100 | n | n | n | n
Nc1nc(-c2ccc(Cl)cc2)c(S(=O)(=O)c2ccccc2)s1 | n | n | n | n | n | n
CC(C)C(NC(=O)c1ccccc1)C(=O)NCCc1ccccc1 (stereo not drawn) | n | n | n | n | n | n
O=C(NCC1CCCO1)C1CCCN(Cc2cnn(-c3ccccc3)c2-n2cccc2)C1 (stereo not drawn) | n | n | n | -25 | n | n
Cc1ccc(C)c(N(CC(=O)NC(C)C)C(=O)CCC(=O)Nc2ccccn2)c1 | n | n | n | n | n | n
Cc1sc(N(C(=O)CCc2ccccc2)c2ccc(C(=O)O)cc2)nc1-c1ccccc1 | n | 25 | n | n | n | n
CCS(=O)(=O)C1=NN2C(=N)/C(=C\c3ccc(OC(=O)c4ccco4)c(Br)c3)C(=O)N=C2S1 | n | n | -6.1 | x | n | n
Cc1ccc(/C=N/Nc2ncc(Cl)cc2Cl)s1 | n | 25 | n | n | n | n
CCN(Cc1ccccc1)c1ccc(/C=N/N=C(N)N)cc1 | n | 100 | -14 | n | n | n
CCC(CC)C(=O)Oc1c(Sc2ccccc2[N+](=O)[O-])c(C)nn1C(C)(C)C | n | n | n | -10.1 | n | n
O=C1Nc2ccccc2C(=O)C1(Cl)Cc1ccccc1 (stereo not drawn) | n | n | -5.2 | n | n | n
O=C(CNCCN1CCOCC1)Nc1ccccc1Sc1ccccc1 | n | n | n | n | n | n
Cc1cc(NC(=O)CSc2nnc(-c3ccncc3)n2C)n(-c2ccccc2)n1 | n | n | n | -4.91 | n | n
COc1cc(/C=C2/C(=N)N3C(=NC2=O)SN=C3S(C)(=O)=O)ccc1OS(=O)(=O)c1ccccc1 | n | n | n | x | -6.2 | n
N=c1n(CCN2CCCCC2)c2ccccc2n1CC(O)c1ccco1 (stereo not drawn) | n | n | n | n | n | n
c1ccc(C2Nc3ccccc3C3OCCCC23)cc1 (stereo not drawn) | n | n | n | n | n | n
COc1cc(/C=C2\SC(=O)N(c3cccc(Cl)c3)C2=O)cc([N+](=O)[O-])c1O | x | x | x | -5.6 | x | n
Cc1c(NC(=O)COc2cccc(Cl)c2Cl)c(=O)n(-c2ccccc2)n1C | n | n | n | n | n | x
SMILES | CHT allo act | TMEM16A inh | Kir21 block | ANO1 activ | CHT inh | GPR7 antag
CCN1CCN(CCOCCOc2ccccc2)CC1 | n | n | n | n | n | n
CCN(C(=O)COC(=O)/C(=C/c1ccccc1)NC(C)=O)c1c(N)n(Cc2ccccc2)c(=O)[nH]c1=O | x | x | x | n | x | x
COc1ccc(C(C)=O)cc1COc1cccc2c1OC(C)(C)C2 | n | n | -5 | n | n | n
OC1(c2ccc(Br)cc2)CCN(Cc2cccc(Br)c2)CC1 | n | n | -11 | n | n | n
Cc1cccc(CN2CCCC(C(=O)c3ccc4c5c(cccc35)CC4)C2)n1 (stereo not drawn) | n | n | -4.2 | n | n | n
CCCc1c(C(=O)N/N=C/c2ccco2)nnn1-c1nonc1N | n | n | n | n | n | n
CS(=O)(=O)N1CCN(c2ccccc2NC(=O)Cc2ccc(Cl)cc2)CC1 | n | n | n | -25 | n | n
OC(c1cc(C(F)(F)F)nc2c(Cl)cc(Cl)cc12)C1CCCCN1 (stereo not drawn) | n | n | n | n | n | 45
OC(c1cc(-c2ccc(Cl)cc2)nc2ccccc12)C1CCCCN1 (stereo not drawn) | n | n | -5.4 | n | n | 63
NS(=O)(=O)c1ccc(CCNC(=O)Cc2cccs2)cc1 | n | n | n | n | n | n
COc1cc(C)nc(N2CCCC(C(=O)Nc3cccc(Cl)c3Cl)C2)n1 (stereo not drawn) | n | n | n | n | n | 16
CC(O)CNc1nc2c(c(=O)n(C)c(=O)n2C)n1C/C=C/c1ccccc1 (stereo not drawn) | n | n | n | n | n | n
Cc1ccc(/C=C(\C#N)C(=O)Nc2c(C)cccc2C)s1 | n | n | n | n | n | n
Cc1ncc(S(=O)(=O)c2ccc(Cl)cc2)c(-c2ccccc2)n1 | n | n | -4.8 | n | n | n
Cc1cc(C)n(C(=O)c2cccc(S(=O)(=O)N3CCCC3)c2)n1 | n | n | n | n | n | 21
COc1ccc(Br)cc1CN1CCC(N2CCCC2)CC1 | n | n | n | n | n | n
Cc1ccc(OCC(=O)NNC(=O)c2ccco2)c(C)c1 | n | n | n | n | n | n
c1ccc2c(c1)CCN(c1ncnc3c1[nH]c1ccccc13)C2 | n | 100 | n | n | n | x
CCC(C)(C(=O)NC1CCCC1)N(Cc1cccs1)C(C)=O (stereo not drawn) | n | n | n | n | n | n
CCc1nc(C)cn1S(=O)(=O)c1cc(C)c(OC)cc1C | n | n | -5.2 | n | n | n
CCc1nn(CC(=O)NCc2cccnc2)c(=O)c2cc3occc3n12 | n | n | n | n | n | n
Cc1cc(-c2n[nH]c(=S)n2Cc2ccccc2)cs1 | n | n | n | n | n | 22
COc1ccc2sc(N(CCN(C)C)C(=O)c3cc(Cl)sc3Cl)nc2c1 | n | n | n | -5.9 | n | n
Cc1ccc(C(=O)N2C(CC(=O)Nc3ccc(Cl)cc3)C(=O)NC3CCCCC32)cc1 (stereo not drawn) | n | n | n | n | n | n
CC(C)CN(/C=N/c1sc2c(c1C#N)CCCCC2)CC(C)C | n | n | n | n | n | n
O=C1S/C(=C\c2ccc(O)c([N+](=O)[O-])c2)C(=O)N1c1ccccc1Cl | n | 100 | n | n | n | n
CCN1C(=O)/C(=C2\SC(=S)N(NC(=O)c3ccccc3O)C2=O)c2ccccc21 | n | 100 | n | n | n | n
Cc1cc(OCC(=O)NNC(=S)NC(=O)c2ccc(Br)o2)ccc1Cl | n | 25 | n | -4.6 | n | n
